What all share (experiment): NCI-60 one-dose screen, 48 h (100 = growth as untreated, 0 = no growth, -100 = all killed)
One assay has as its system SK-MEL-2 melanoma. The settings on record: 10 µM unless noted.
The next assay concerns EKVX NSCLC. The note with it: 10 µM unless noted.
The test system of a further assay is SN12C renal. The settings on record: 10 µM unless noted.
In another assay the test system is UO-31 renal. The settings on record: 10 µM unless noted.
A further assay relates to TK-10 renal. The settings on record: 10 µM unless noted.
A further assay relates to ACHN renal. The note with it: 10 µM unless noted.
In a further assay the test system is A498 renal. The note with it: 10 µM unless noted.
The subject of another assay is CCRF-CEM leukemia. The settings on record: 10 µM unless noted.
Another assay relates to MOLT-4 leukemia. The note with it: 10 µM unless noted.
For the next assay, the system named is SR leukemia. The note with it: 10 µM unless noted.
The subject of the next assay is RPMI-8226 leukemia. The note with it: 10 µM unless noted.
Another assay deals with OVCAR-8 ovarian. The note with it: 10 µM unless noted.
Another assay relates to OVCAR-5 ovarian. The settings on record: 10 µM unless noted.
Another assay concerns IGROV1 ovarian. The note with it: 10 µM unless noted.
In the next assay the test system is OVCAR-3 ovarian. The settings on record: 10 µM unless noted.
The subject of a further assay is HS 578T breast. The settings on record: 10 µM unless noted.
Another assay concerns NCI/ADR-RES ovarian. The note with it: 10 µM unless noted.
In the next assay the test system is CAKI-1 renal. The settings on record: 10 µM unless noted.
A further assay relates to OVCAR-4 ovarian. The settings on record: 10 µM.
Another assay has as its system SK-OV-3 ovarian. The note with it: 10 µM unless noted.

The panel holds about 83,000 compounds, 20% with a hit somewhere; the sample as a whole holds those more often.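 Growth was measured after 48 h exposure to one concentration of compound in 96-well plates. Values under 10 count as active.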 A number with no mark means an inactive call. Calls of active or inactive are those of the source.

For the compound `Cc1ccc(-c2cc(-c3ccc(C)cc3)nc(N3CCN(CCNc4ccnc5cc(Cl)ccc45)CC3)n2)cc1`, the growth was 65.4% in the assay on SK-MEL-2 melanoma; 74% in the assay on EKVX NSCLC; 34.7% in the assay with SN12C renal; -27.8% (active) in the assay on UO-31 renal; 0.923% (active) in the assay on TK-10 renal; 72.9% with ACHN renal. In addition, the growth in the assay on A498 renal was 47.1%; with CCRF-CEM leukemia, 8.72% (active); with MOLT-4 leukemia, 38.9%; in the assay with SR leukemia, -1.09% (active); in the assay with RPMI-8226 leukemia, 19.4%; with OVCAR-8 ovarian it was 25.4%. Also, the growth in the assay on OVCAR-5 ovarian is 79.4%; in the assay with IGROV1 ovarian, 5.07% (active); with OVCAR-3 ovarian, -53.6% (active); in the assay with HS 578T breast, -22.6% (active); in the assay with NCI/ADR-RES ovarian, 6.51% (active).

For `COc1ccc(-c2cc(-c3ccc(OC)c(OC)c3)nc(SCCCCCC(=O)NO)n2)cc1`, the growth is 52.5% in the assay on SK-MEL-2 melanoma; 62.5% in the assay on EKVX NSCLC; 68.6% in the assay with UO-31 renal; 44.9% in the assay with TK-10 renal; 81.3% in the assay with ACHN renal; 53.7% in the assay on CAKI-1 renal. Also, the growth with A498 renal is 66.7%; in the assay on CCRF-CEM leukemia, 22.7%; in the assay on MOLT-4 leukemia, 14%; in the assay on SR leukemia it was -1.05% (active); in the assay with RPMI-8226 leukemia it was 29.4%; with OVCAR-8 ovarian, 37.7%. In addition, the growth was 52.4% with OVCAR-5 ovarian; 76.8% in the assay on OVCAR-4 ovarian; 46.6% in the assay on SK-OV-3 ovarian; 61.6% in the assay on IGROV1 ovarian; 64.8% with OVCAR-3 ovarian; 44.7% in the assay with HS 578T breast.

Consider `CCCc1cc2cc(-n3nc(C)c4c3CC(C)(C)CC4=O)cc(NC3CCSCC3)c2c(=O)[nH]1`, for which the growth is 71.6% in the assay with SK-MEL-2 melanoma; 76.4% in the assay with EKVX NSCLC; 39.8% with SN12C renal; 61% with UO-31 renal; 43.4% with TK-10 renal; 38.5% in the assay with ACHN renal. For the same compound, the growth was 71.4% with A498 renal; 100% in the assay on CCRF-CEM leukemia; 49.8% with MOLT-4 leukemia; 33.8% with SR leukemia; 49.9% in the assay on RPMI-8226 leukemia; 79% in the assay on OVCAR-8 ovarian. Also, the growth was 97% in the assay with OVCAR-5 ovarian; 97.5% with OVCAR-4 ovarian; 74.1% with IGROV1 ovarian; 87% in the assay with OVCAR-3 ovarian; 79.2% in the assay with HS 578T breast; 82.2% in the assay with NCI/ADR-RES ovarian.

Turning to `CC1=CCc2ccccc21`, the growth with SK-MEL-2 melanoma was 140%; in the assay with EKVX NSCLC, 110%; with SN12C renal, 88%; in the assay with UO-31 renal, 70.8%; in the assay with TK-10 renal it was 103%; in the assay on ACHN renal, 98.6%. Moreover, the growth is 94.3% with CCRF-CEM leukemia; 97% in the assay with MOLT-4 leukemia; 98.6% in the assay on SR leukemia; 95% in the assay on RPMI-8226 leukemia; 101% in the assay with OVCAR-8 ovarian; 102% in the assay with OVCAR-5 ovarian. Also, the growth was 101% in the assay with SK-OV-3 ovarian, 88.5% with IGROV1 ovarian, 98.3% in the assay with HS 578T breast and 98.1% in the assay on NCI/ADR-RES ovarian.

As to `O=c1[nH]c2cc(Cl)c(Cl)cc2n2cc3ncccc3c12`, the growth was 112% in the assay on SK-MEL-2 melanoma; 82.3% in the assay with EKVX NSCLC; 83% in the assay with SN12C renal; 56.9% with UO-31 renal; 94.1% in the assay with TK-10 renal; 89.7% in the assay with ACHN renal. Besides, the growth with A498 renal was 73.6%; in the assay on CCRF-CEM leukemia, 52.1%; with MOLT-4 leukemia, 58.8%; in the assay with SR leukemia it was 27.4%; in the assay on RPMI-8226 leukemia, 76.1%; with OVCAR-8 ovarian, 82.4%. The growth is 146% with OVCAR-5 ovarian; 98.9% with SK-OV-3 ovarian; 86.2% in the assay with IGROV1 ovarian; 84.5% in the assay with OVCAR-3 ovarian; 99.2% in the assay with HS 578T breast; 81.8% in the assay with NCI/ADR-RES ovarian.

As to `CC(=O)OC[C@]12CC[C@@H](C(=O)CBr)[C@@H]1[C@H]1CC[C@@H]3[C@@]4(C)CCCNC(C)(C)[C@@H]4CC[C@@]3(C)[C@]1(C)CC2`, the growth in the assay on SK-MEL-2 melanoma was -80.8% [100 µM] (active); in the assay on EKVX NSCLC, -81% [100 µM] (active); in the assay with SN12C renal, -37.8% [100 µM] (active); with UO-31 renal, -99.3% [100 µM] (active); with TK-10 renal, -92.4% [100 µM] (active); with ACHN renal, -90.1% [100 µM] (active). The growth in the assay with A498 renal was -84.5% [100 µM] (active); with CCRF-CEM leukemia, -32.5% [100 µM] (active); in the assay on MOLT-4 leukemia, -23.2% [100 µM] (active); in the assay on SR leukemia, 14.7% [100 µM]; in the assay with RPMI-8226 leukemia it was -36.1% [100 µM] (active); in the assay on OVCAR-8 ovarian, -26.1% [100 µM] (active). The growth with OVCAR-5 ovarian was -74.4% [100 µM] (active); with SK-OV-3 ovarian, -86.8% [100 µM] (active); with IGROV1 ovarian it was -61.3% [100 µM] (active); with OVCAR-3 ovarian it was -85.3% [100 µM] (active); with NCI/ADR-RES ovarian, -38.8% [100 µM] (active).

As to `C/C=C/C1OC23CCCCC2C(C#N)(C(=N)O3)C1(C#N)C#N` (stereo unspecified), the growth was 107% in the assay with SK-MEL-2 melanoma; 106% in the assay with EKVX NSCLC; 76.2% in the assay on UO-31 renal; 103% with TK-10 renal; 94.1% in the assay with ACHN renal; 81.2% in the assay on CAKI-1 renal. The growth in the assay with A498 renal was 118%; in the assay with CCRF-CEM leukemia, 81.2%; in the assay with MOLT-4 leukemia it was 95%; in the assay with SR leukemia, 49.1%; with RPMI-8226 leukemia, 98.8%; in the assay on OVCAR-8 ovarian, 93.9%. In addition, the growth with OVCAR-5 ovarian is 103%; in the assay on OVCAR-4 ovarian, 95%; with SK-OV-3 ovarian it was 103%; with IGROV1 ovarian it was 96.2%; in the assay on OVCAR-3 ovarian it was 90.2%; with HS 578T breast it was 96.9%. Also, the growth with NCI/ADR-RES ovarian is 104%.

`CC1Cc2c(Cl)ncnc2N(C)c2ccccc21` (stereo unspecified): the growth is -28.2% (active) with SK-MEL-2 melanoma; 21.7% in the assay on EKVX NSCLC; 15.8% in the assay on SN12C renal; 10.4% with UO-31 renal; 15.1% in the assay on TK-10 renal; 26% with ACHN renal. Moreover, the growth with A498 renal is -18.4% (active); in the assay with CCRF-CEM leukemia, 34.2%; in the assay with MOLT-4 leukemia, 8.61% (active); in the assay with SR leukemia it was 6.5% (active); with RPMI-8226 leukemia, 12.2%; in the assay with OVCAR-8 ovarian, 10.7%. For the same compound, the growth with OVCAR-5 ovarian is 41.8%; in the assay on SK-OV-3 ovarian, 15.8%; with IGROV1 ovarian, 50.5%; in the assay with OVCAR-3 ovarian, 10.6%; with HS 578T breast it was 24.6%; with NCI/ADR-RES ovarian it was 16.6%.
